Results filed as inconclusive are left out. The source made the active and inactive calls. Unless noted, calls follow the shape of the dose curve; as a rule, active = well fitted curve in either direction with a large enough effect (not every such curve was filed as active); inconclusive = small, poorly fitted or top-dose-only effect, or another doubt; inactive = flat fitted curve, though single readings scatter.
Experiments:
[1] = molecular target: Lysosomal acid glucosylceramidase (Homo sapiens) (UniProt P04062); experiment: Glucocerebrosidase-p2 (AID 348; in the data active = potency below about 10 µM; also: potency is read from the fitted curve at half-maximal effect); settings: purified GBA, blue fluorogenic substrate, 40 min
Lysosomal acid glucosylceramidase (Homo sapiens), sequence (P04062 whole entry, looked up): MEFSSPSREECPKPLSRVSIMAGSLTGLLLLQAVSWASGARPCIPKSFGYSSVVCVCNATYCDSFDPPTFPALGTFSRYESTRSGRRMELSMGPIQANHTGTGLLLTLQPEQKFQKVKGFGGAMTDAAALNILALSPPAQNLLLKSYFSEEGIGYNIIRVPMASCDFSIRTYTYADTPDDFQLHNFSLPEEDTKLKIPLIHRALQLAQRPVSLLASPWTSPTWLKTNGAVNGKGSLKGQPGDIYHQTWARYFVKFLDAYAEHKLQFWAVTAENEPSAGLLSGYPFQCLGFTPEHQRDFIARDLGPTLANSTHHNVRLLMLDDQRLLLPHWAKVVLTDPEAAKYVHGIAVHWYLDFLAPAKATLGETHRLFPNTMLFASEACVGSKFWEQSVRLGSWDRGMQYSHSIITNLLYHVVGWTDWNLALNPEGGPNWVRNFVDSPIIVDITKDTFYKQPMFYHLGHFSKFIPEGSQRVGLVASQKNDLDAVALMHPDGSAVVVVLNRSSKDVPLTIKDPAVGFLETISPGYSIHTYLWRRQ
Method in brief: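 Compounds titrated from 0.6 nM upwards against 0.2 nM enzyme in pH 5.9 citric acid/KH2PO4, taurocholate, tween-20; blue fluorogenic substrate 80 uM, 40 min room temperature, stopped and read Ex 365/Em 440 for AC50.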

[2] = AP1 Signaling Pathway (AID 357); settings: ME-180 AP-1-bla reporter, EGF-induced, beta-lactamase ratio, 5 h; at 7.69 µM (top of the series) unless noted; also: % is scaled to controls: 0 for no effect and ±100 for the full control effect
Method in brief: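 ME-180 cells with beta-lactamase reporter under AP-1 response element, stimulated with EC50 EGF; compounds tested in titration series, 5 h at 37 °C. CCF4 substrate added 2.5 h at room temperature; 460/530 nm emission ratio gave %activity and AC50.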

[3] = NFAT Signaling Pathway (AID 444); settings: Jurkat NFAT-bla M1, carbachol, beta-lactamase ratio, 5 h; at 7.69 µM (top of the series) unless noted;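 also: carbachol stimulus at about its EC50 of 1 µM final; % is scaled to controls: 0 for no effect and ±100 for the full control effect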
Method in brief: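 Jurkat cells with NFAT-driven β-lactamase reporter and co-expressed M1 receptor, stimulated with carbachol (final 1 uM, ~EC50), compound titration, 5 h at 37 °C. CCF4 loaded 1 h at RT; 460/530 nm ratio gave %activity and AC50.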

[4] = Stat Signaling Pathway (AID 446); settings: ME-180 (cervical carcinoma) SIE beta-lactamase reporter, IL-6 stimulated, 5 h; at 7.69 µM (top of the series) unless noted;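 also: ME-180 cervical cancer cells given 40 pM IL-6 alongside compound; SIE-controlled beta-lactamase reporter measured as 460/530 nm FRET emission ratio; % is scaled to controls: 0 for no effect and ±100 for the full control effect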
Method in brief: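 IL-6/STAT signaling read in ME-180 cells via an SIE beta-lactamase reporter. Stimulus was 40 pM IL-6 (its AC50) for 5 hrs, so both activation and inhibition register.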

[5] = molecular target: Glucocorticoid receptor (Homo sapiens) (UniProt P04150); experiment: GR-GFP Redistribution (AID 450;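 active = compounds whose dose series gives a full or clear partial fitted curve of increased nuclear translocation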; also: potency is read from the fitted curve at half-maximal effect); settings: U2OS GR-GFP nuclear translocation, laser cytometry, 2 h
Glucocorticoid receptor (Homo sapiens), sequence (P04150 whole entry, looked up, the tested form may be a part): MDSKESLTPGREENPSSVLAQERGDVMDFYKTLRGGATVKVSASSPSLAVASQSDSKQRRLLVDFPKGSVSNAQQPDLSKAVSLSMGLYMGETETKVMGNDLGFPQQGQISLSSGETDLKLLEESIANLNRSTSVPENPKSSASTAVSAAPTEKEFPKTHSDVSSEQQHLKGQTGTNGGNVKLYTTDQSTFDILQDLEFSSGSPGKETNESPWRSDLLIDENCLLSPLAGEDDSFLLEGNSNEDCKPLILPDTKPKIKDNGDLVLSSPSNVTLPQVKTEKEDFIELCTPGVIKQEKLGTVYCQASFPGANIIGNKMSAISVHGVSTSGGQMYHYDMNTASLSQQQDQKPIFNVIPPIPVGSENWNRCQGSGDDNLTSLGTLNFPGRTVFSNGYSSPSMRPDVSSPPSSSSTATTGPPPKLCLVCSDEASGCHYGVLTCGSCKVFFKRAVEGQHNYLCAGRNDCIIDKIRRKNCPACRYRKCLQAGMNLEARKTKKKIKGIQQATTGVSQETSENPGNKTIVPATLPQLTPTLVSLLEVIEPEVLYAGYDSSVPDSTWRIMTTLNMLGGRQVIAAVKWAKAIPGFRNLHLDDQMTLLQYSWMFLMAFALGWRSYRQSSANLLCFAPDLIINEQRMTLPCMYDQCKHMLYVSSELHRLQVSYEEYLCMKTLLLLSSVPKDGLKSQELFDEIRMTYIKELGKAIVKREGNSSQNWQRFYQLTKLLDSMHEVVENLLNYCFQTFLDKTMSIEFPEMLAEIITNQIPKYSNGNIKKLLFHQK

[6] = molecular target: Glucocorticoid receptor (Homo sapiens) (UniProt P04150); experiment: GR-EFC Redistribution (AID 451; calls by dose curve; also: potency is read from the fitted curve at half-maximal effect); settings: CHO-K1 GR-EFC translocation, beta-gal luminescence, 2 h
Method in brief: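 CHO-K1 cells expressing nuclear EA and GR-ED fragments of b-gal; compounds titrated up to 46 uM final, 2 h at 37 C. GR nuclear translocation read as complemented b-gal luminescence after 1 h RT detection.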

[7] = molecular target: Mitogen-activated protein kinase 10 (Mus musculus) (UniProt Q61831); experiment: JNK3 AlphaScreen Assay (AID 530); settings: JNK3 lysate, c-Jun phosphorylation; series mostly up to 11.4 µM;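 also: kinase came from lysate of stimulated human HepG2 cells; signal reports phosphorylation of biotinylated GST-cJun 1-79 at Ser73 with 10 µM ATP; % is scaled to controls: 0 for no effect and ±100 for the full control effect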
Method in brief: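 Pre-activated (IL-1β/TNFα) JNK3 in HepG2 lysates phosphorylates biotin-GST-cJun(1-79), 10 uM ATP; anti-phospho-cJun(Ser73) AlphaScreen read at room temperature, pH 7.6 Tris buffer. Compounds pre-incubated 15 min as titrations.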

[8] = molecular target: 3',5'-cyclic-AMP phosphodiesterase 4B (Homo sapiens) (UniProt Q07343); experiment: qHTS Assay for Inhibitors of PDE-IV (AID 607; active = well fitted activation curve with a large enough effect in the main read-out, with a control signal flat, not every such curve was filed as active; also: % of control where 0% means no effect); settings: HEK293 ACTOne CNG channel cells, membrane potential fluorescence; series mostly up to 22.9 µM
3',5'-cyclic-AMP phosphodiesterase 4B (Homo sapiens), sequence (Q07343 whole entry, looked up): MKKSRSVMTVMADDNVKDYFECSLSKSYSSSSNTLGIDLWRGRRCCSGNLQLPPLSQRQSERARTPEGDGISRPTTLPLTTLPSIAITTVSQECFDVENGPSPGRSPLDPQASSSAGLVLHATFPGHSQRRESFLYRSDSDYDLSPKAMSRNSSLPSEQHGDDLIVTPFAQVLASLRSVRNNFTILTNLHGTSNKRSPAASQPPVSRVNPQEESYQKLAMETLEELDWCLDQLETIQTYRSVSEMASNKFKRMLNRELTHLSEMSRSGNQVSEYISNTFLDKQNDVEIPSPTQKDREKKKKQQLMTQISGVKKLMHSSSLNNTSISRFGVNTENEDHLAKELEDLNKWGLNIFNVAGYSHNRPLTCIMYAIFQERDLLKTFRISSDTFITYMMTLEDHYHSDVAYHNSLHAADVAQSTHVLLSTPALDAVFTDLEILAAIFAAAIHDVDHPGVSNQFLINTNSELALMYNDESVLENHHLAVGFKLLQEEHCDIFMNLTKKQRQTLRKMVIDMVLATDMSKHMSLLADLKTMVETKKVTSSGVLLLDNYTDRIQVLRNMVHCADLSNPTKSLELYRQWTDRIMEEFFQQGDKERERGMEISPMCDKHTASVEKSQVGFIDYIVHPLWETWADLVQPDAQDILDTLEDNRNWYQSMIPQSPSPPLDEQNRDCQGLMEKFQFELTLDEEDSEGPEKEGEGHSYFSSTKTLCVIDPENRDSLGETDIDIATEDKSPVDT
Method in brief: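 Live HEK293 cells with a modified cyclic nucleotide-gated (CNG) channel report intracellular cAMP via membrane-potential dye fluorescence (ex 535/em 590 nm). Endogenous PDE-IV was targeted. Compounds were tested at up to 22.9 uM final; RO 20-1724 100 uM served as control.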

CSc1nc(C)cc(Nc2ccc(O)c(CN3CCCCC3)c2)n1
inactive: Potency [1] > 11.4 µM | activity change, negative = inhibition [2] -6.95% | activity change, negative = inhibition [3] -16.1% | activity, negative = inhibition [4] 2.99% | Potency [5] > 46 µM | Potency [6] > 9.22 µM | Potency [7] | Potency [8]

Cc1ccc(S(=O)(=O)OCC(=O)O)cc1
inactive: Potency [1] > 11.4 µM | activity change, negative = inhibition [2] 2.36% | activity change, negative = inhibition [3] 4.54% | activity, negative = inhibition [4] 5.39% | Potency [5] > 46 µM | Potency [6] > 9.22 µM | Potency [7] | Potency [8]

CC(C)=CCNc1ncnc2c1c(C#N)cn2[C@H]1O[C@@H](CO)[C@@H](O)[C@@H]1O
inactive: Potency [1] > 11.4 µM | activity change, negative = inhibition [2] -1.6% | activity change, negative = inhibition [3] 6.29% | activity, negative = inhibition [4] 10.4% | Potency [5] > 46 µM | Potency [6] > 9.22 µM | Potency [7] | Potency [8]

Cc1cccc(CNc2ncnc3[nH]ncc23)c1
inactive: Potency [1] > 11.4 µM | activity change, negative = inhibition [2] -1.11% | activity change, negative = inhibition [3] -3.71% | activity, negative = inhibition [4] -8.78% | Potency [5] > 46 µM | Potency [6] > 9.22 µM | Potency [7] | Potency [8]

O=C(O)[C@H]1O[C@H]1C(=O)O
inactive: Potency [1] > 11.4 µM | activity change, negative = inhibition [2] 7.85% | activity change, negative = inhibition [3] -1.75% | activity, negative = inhibition [4] 2.71% | Potency [5] > 46 µM | Potency [6] > 9.22 µM | Potency [7] | Potency [8]

C[C@H](Br)C(=O)Nc1ccc(C(=O)O)c(O)c1
inactive: Potency [1] > 11.4 µM | activity change, negative = inhibition [2] 1.78% | activity change, negative = inhibition [3] -22.6% | activity, negative = inhibition [4] -4.23% | Potency [5] > 46 µM | Potency [6] > 9.22 µM | Potency [7] | Potency [8]

CCCNc1ncnc2[nH]ncc12
inactive: Potency [1] > 11.4 µM | activity change, negative = inhibition [2] -4.57% | activity change, negative = inhibition [3] 5.61% | activity, negative = inhibition [4] -1.7% | Potency [5] > 46 µM | Potency [6] > 9.22 µM | Potency [7] | Potency [8]

CC(=O)Nc1c(C)cc(OCC(=O)O)cc1C
inactive: Potency [1] > 11.4 µM | activity change, negative = inhibition [2] -0.915% | activity change, negative = inhibition [3] 19.3% | activity, negative = inhibition [4] 12.5% | Potency [5] > 46 µM | Potency [6] > 9.22 µM | Potency [7] | Potency [8]

O=C(O)c1ccccc1-c1ccccc1C(=O)c1ccccc1
inactive: Potency [1] > 11.4 µM | activity change, negative = inhibition [2] 6.33% | activity change, negative = inhibition [3] 5.49% | activity, negative = inhibition [4] 2.8% | Potency [5] > 46 µM | Potency [6] > 9.22 µM | Potency [7] | Potency [8]

CC(C)(C)n1nc(C2CC2)cc1NC(=O)Nc1ccc(Cl)cc1
inactive: Potency [1] > 11.4 µM | activity change, negative = inhibition [2] -5.76% | activity change, negative = inhibition [3] 8.66% | activity, negative = inhibition [4] -5.8% | Potency [5] > 46 µM | Potency [6] > 9.22 µM | Potency [7] | Potency [8]

O=C(O)c1ccc(C(=O)O)c(C(=O)Nc2ccc3c(c2)Cc2ccccc2-3)c1
inactive: Potency [1] > 11.4 µM | activity change, negative = inhibition [2] 5.18% | activity change, negative = inhibition [3] 4.14% | activity, negative = inhibition [4] -0.756% | Potency [5] > 46 µM | Potency [6] > 9.22 µM | Potency [7] | Potency [8]

CCOC(=O)c1c(O)[nH]c(=O)c(CC)c1C
inactive: Potency [1] > 11.4 µM | activity change, negative = inhibition [2] -5.14% | activity change, negative = inhibition [3] -3.29% | activity, negative = inhibition [4] 13.4% | Potency [5] > 46 µM | Potency [6] > 9.22 µM | Potency [7] | Potency [8]

C(=N/Nc1ccccn1)/c1cccnc1
inactive: Potency [1] > 11.4 µM | activity change, negative = inhibition [2] 3.9% | activity change, negative = inhibition [3] 5.25% | activity, negative = inhibition [4] 2.75% | Potency [5] > 46 µM | Potency [6] > 9.22 µM | Potency [7] | Potency [8]

Nc1nc2c(ncn2[C@H]2CC[C@@H](CO)O2)c(=O)n1C(=O)c1ccccc1
inactive: Potency [1] > 11.4 µM | activity change, negative = inhibition [2] 5.69% | activity change, negative = inhibition [3] -10.1% | activity, negative = inhibition [4] 0.604% | Potency [5] > 46 µM | Potency [6] > 9.22 µM | Potency [7] | Potency [8]

CN1CCN(c2ncc3nc(CCc4ccccc4)c(=O)n(CCC#N)c3n2)CC1
inactive: Potency [1] > 11.4 µM | activity change, negative = inhibition [2] -1.24% | activity change, negative = inhibition [3] -8.66% | activity, negative = inhibition [4] -3.93% | Potency [5] > 9.22 µM | Potency [6] > 46 µM | Potency [7] | Potency [8]

[N-]=[N+]=CC(=O)COC(=O)c1ccccc1
inactive: Potency [1] > 11.4 µM | activity change, negative = inhibition [2] 9.2% | activity change, negative = inhibition [3] 16.5% | activity, negative = inhibition [4] -0.859% | Potency [5] > 46 µM | Potency [6] > 9.22 µM | Potency [7] | Potency [8]

CCSCCCC(=O)O
inactive: Potency [1] > 11.4 µM | activity change, negative = inhibition [2] -6.6% | activity change, negative = inhibition [3] 2.17% | activity, negative = inhibition [4] 8.19% | Potency [5] > 46 µM | Potency [6] > 9.22 µM | Potency [7]
